According to the supplement of paper PMC10981050:
Structures can show the parent of a compound that is named as a salt.

system: MOLM14; test: cell viability relative to vehicle control; higher = less cytotoxic; conditions: 10 µM; SRSF2 genotype: SRSF2 P95H/wt
Outline: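 Mutant clones made by CRISPR editing and their isogenic wild-type counterparts, from four leukaemia lines, were exposed to a single 10 µM dose of each library compound for 48 h. The supernatant was then removed and CellTiter-Glo luminescence was read. Viability was reported as percent of the on-plate vehicle control.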

Structure (SMILES) | cell viability
CO[C@H]1C[C@H](O[C@H]2[C@H](C)O[C@@H](O[C@@H]3/C(C)=C/C[C@@H]4C[C@@H](C[C@]5(C=C[C@H](C)[C@@H](C6CCCCC6)O5)O4)OC(=O)[C@@H]4C=C(C)[C@@H](O)[C@H]5OC/C(=C\C=C\[C@@H]3C)[C@]54O)C[C@@H]2OC)O[C@@H](C)[C@@H]1O [Doramectin] | 24.6%
C[C@H](CCC(=O)O)[C@H]1CC[C@H]2[C@@H]3[C@@H](O)C[C@@H]4C[C@H](O)CC[C@]4(C)[C@H]3CC[C@]12C [Ursodiol (Actigal Urso)] | 99.4%
C/C=C(\C)C(=O)OC1c2c(ccc3ccc(=O)oc23)OC(C)(C)C1OC(=O)/C(C)=C/C (stereo unspecified) [Praeruptorin B] | 109%
COc1cc([C@@H]2Oc3cc([C@H]4Oc5cc(O)cc(O)c5C(=O)[C@@H]4O)ccc3O[C@H]2CO)ccc1O [Silymarin (Silybin B)] | 105%
CCOC(=O)C1=C(COCCN)NC(C)=C(C(=O)OC)[C@@H]1c1ccccc1Cl [Levamlodipine] | 50.3%
CC1(C)CC[C@]2(C(=O)O)CC[C@]3(C)C(=CC[C@@H]4[C@@]5(C)CC[C@H](O)[C@@](C)(CO)[C@@H]5CC[C@]43C)[C@@H]2C1 [Hederagenin] | 106%
O=C(O)[C@]1(Cc2cccc(Nc3nccs3)n2)CC[C@@H](Oc2cccc(Cl)c2F)CC1 | 27.7%
O=C(Oc1cccc(F)c1OC(=O)c1cccc(O)c1)c1cccc(O)c1 | 78.4%
C[C@@H](O)[C@H]1C(=O)N2C(C(=O)O)=C(S[C@@H]3CN[C@H](C(=O)N(C)C)C3)[C@H](C)[C@H]12 [Meropenem] | 103%
CC(C)=CCC/C(C)=C/Cc1c(O)c(CC=C(C)C)c2c(c1O)C(=O)C1=C[C@@H]3C[C@H]4C(C)(C)O[C@@](C/C=C(/C)C(=O)O)(C3=O)[C@@]14O2 [Gambogenic acid] | 0.23%
CO[C@H]1C(=O)[C@]2(C)[C@@H](OC)C[C@H]3OC[C@@]3(OC(C)=O)[C@H]2[C@H](OC(=O)c2ccccc2)[C@]2(O)C[C@H](OC(=O)[C@H](O)[C@@H](NC(=O)OC(C)(C)C)c3ccccc3)C(C)=C1C2(C)C [Cabazitaxel (Jevtana)] | 8.88%
O=C(CCc1ccc(O)cc1)c1c(O)cc(O)cc1O [Phloretin] | 91%
CCCCCCCCCCCCc1ccc(S(=O)(=O)Nc2nncs2)cc1 | 105%
COc1cccc2cc(-c3nc([C@H]4CC[C@H](C(=O)O)CC4)n4ncnc(N)c34)[nH]c12 | 29.4%
COc1ccc(C[C@H](N)C(=O)N[C@H]2[C@@H](O)[C@H](n3cnc4c(N(C)C)ncnc43)O[C@@H]2CO)cc1 [Puromycin 2HCl] | 0.25%
COc1cc(-c2oc3cc(O)cc(O)c3c(=O)c2O[C@@H]2O[C@H](CO[C@@H]3O[C@@H](C)[C@H](O)[C@@H](O)[C@H]3O)[C@@H](O)[C@H](O)[C@H]2O)ccc1O [Narcissoside] | 107%
C[C@]12CC[C@@H]3c4ccc(OC(=O)c5ccccc5)cc4CC[C@H]3[C@@H]1CC[C@@H]2O [Estradiol Benzoate] | 82.6%
CCCC(=O)NCCc1csc(-c2ccc(Cl)cc2)n1 [Azoramide] | 102%
C=C[C@]1(C)C[C@@H](OC(=O)CS[C@@H]2C[C@H]3CC[C@@H](C2)N3C)[C@]2(C)[C@H](C)CC[C@]3(CCC(=O)[C@H]32)[C@@H](C)[C@@H]1O [Retapamulin] | 87.6%
Cc1cnc(C(=O)O)c[n+]1[O-] [Acipimox] | 98.8%
CC(=O)Nc1cccc(-n2c(=O)n(C3CC3)c(=O)c3c(Nc4ccc(I)cc4F)n(C)c(=O)c(C)c32)c1 | 42.3%
CCN(CC)CC(=O)Nc1c(C)cccc1C [Lidocaine (Alphacaine)] | 103%
Cc1nc(Nc2n[nH]c3c2CN(C(=O)N[C@H](CN(C)C)c2ccccc2)C3(C)C)c2sccc2n1 | 0.49%
Cc1ccccc1C(=O)Nc1ccc(C(=O)N2CCCC(N(C)C)c3ccccc32)cc1 (stereo unspecified) [Mozavaptan] | 97.1%
NS(=O)(=O)c1cc2c(cc1Cl)N=CNS2(=O)=O [Chlorothiazide] | 102%
CCCn1/c(=N/C(=O)c2cccc(C(N)=O)c2)[nH]c2ccccc21 [Takinib] | 77.8%

same assay, conditions: 10 µM; SRSF2 genotype: SRSF2 wt/wt

Structure (SMILES) | cell viability
CC(C)NCC(O)COc1ccc(CCOCC2CC2)cc1 (stereo unspecified) [Betaxolol hydrochloride (Betoptic)] | 99.7%
c1ccc2[nH]c(-c3cscn3)nc2c1 [Thiabendazole] | 99%
Cc1c[nH]c(C=C2C(=O)Nc3ccccc32)c1CCC(=O)O | 28%
C[C@H](NC(=O)CCc1nc2ccccc2c(=O)[nH]1)c1ccccc1 | 100%
C=CC(=O)N1C[C@H](Nc2ncnc3[nH]ccc23)CC[C@@H]1C | 93.8%
CC(=O)Nc1ccc(C(=O)Nc2ccccc2N)cc1 [CI994 (Tacedinaline)] | 25.8%
N#Cc1c(NC(=O)c2cccc3ccccc23)sc2c1CCCC2 [JNK inhibitor IX] | 3.68%
CNC(=O)c1cc(COc2nnc(Nc3ccc(Cl)cc3)c3ccoc23)ccn1 [Telatinib (BAY 57-9352)] | 97.3%
Cn1c(N2CCCCS2(=O)=O)nc(C(=O)NCc2ccc(F)cc2)c(O)c1=O | 111%
CCC[C@@H]1C[C@@H](C(=O)N[C@@H]([C@H]2O[C@H](SC)[C@H](O)[C@@H](O)[C@H]2O)[C@H](C)Cl)N(C)C1 [Clindamycin HCl] | 108%
COCCNC(=O)Nc1ccc2nc(-c3cccs3)c(-c3cccs3)nc2c1 [ACSS2 inhibitor] | 94.8%
CC(C)=CCCC(C)(O)C1CCC2(C)C1C(O)CC1C3(C)CCC(O)C(C)(C)C3C(OC3OC(CO)C(O)C(O)C3OC3OC(C)C(O)C(O)C3O)CC12C [(20S)Ginsenoside Rg2] | 104%
COC1C(O)C(O)C(O)C(O)C1O (stereo unspecified) [Sequoyitol] | 109%
CO[C@H]1C[C@H](O[C@H]2[C@H](C)O[C@@H](O[C@@H]3/C(C)=C/C[C@@H]4C[C@@H](C[C@]5(C=C[C@H](C)[C@@H](C6CCCCC6)O5)O4)OC(=O)[C@@H]4C=C(C)[C@@H](O)[C@H]5OC/C(=C\C=C\[C@@H]3C)[C@]54O)C[C@@H]2OC)O[C@@H](C)[C@@H]1O [Doramectin] | 29.9%
C[C@H](CCC(=O)O)[C@H]1CC[C@H]2[C@@H]3[C@@H](O)C[C@@H]4C[C@H](O)CC[C@]4(C)[C@H]3CC[C@]12C [Ursodiol (Actigal Urso)] | 100%
C/C=C(\C)C(=O)OC1c2c(ccc3ccc(=O)oc23)OC(C)(C)C1OC(=O)/C(C)=C/C (stereo unspecified) [Praeruptorin B] | 94.7%
COc1cc([C@@H]2Oc3cc([C@H]4Oc5cc(O)cc(O)c5C(=O)[C@@H]4O)ccc3O[C@H]2CO)ccc1O [Silymarin (Silybin B)] | 102%
CCOC(=O)C1=C(COCCN)NC(C)=C(C(=O)OC)[C@@H]1c1ccccc1Cl [Levamlodipine] | 52%

Structure (SMILES) | cell viability
CC1(C)CC[C@]2(C(=O)O)CC[C@]3(C)C(=CC[C@@H]4[C@@]5(C)CC[C@H](O)[C@@](C)(CO)[C@@H]5CC[C@]43C)[C@@H]2C1 [Hederagenin] | 105%
O=C(O)[C@]1(Cc2cccc(Nc3nccs3)n2)CC[C@@H](Oc2cccc(Cl)c2F)CC1 | 20.6%
O=C(Oc1cccc(F)c1OC(=O)c1cccc(O)c1)c1cccc(O)c1 | 80.3%
C[C@@H](O)[C@H]1C(=O)N2C(C(=O)O)=C(S[C@@H]3CN[C@H](C(=O)N(C)C)C3)[C@H](C)[C@H]12 [Meropenem] | 101%
CC(C)=CCC/C(C)=C/Cc1c(O)c(CC=C(C)C)c2c(c1O)C(=O)C1=C[C@@H]3C[C@H]4C(C)(C)O[C@@](C/C=C(/C)C(=O)O)(C3=O)[C@@]14O2 [Gambogenic acid] | 0.27%
CO[C@H]1C(=O)[C@]2(C)[C@@H](OC)C[C@H]3OC[C@@]3(OC(C)=O)[C@H]2[C@H](OC(=O)c2ccccc2)[C@]2(O)C[C@H](OC(=O)[C@H](O)[C@@H](NC(=O)OC(C)(C)C)c3ccccc3)C(C)=C1C2(C)C [Cabazitaxel (Jevtana)] | 4.79%
O=C(CCc1ccc(O)cc1)c1c(O)cc(O)cc1O [Phloretin] | 95.7%
CCCCCCCCCCCCc1ccc(S(=O)(=O)Nc2nncs2)cc1 | 106%
COc1cccc2cc(-c3nc([C@H]4CC[C@H](C(=O)O)CC4)n4ncnc(N)c34)[nH]c12 | 24.9%
COc1ccc(C[C@H](N)C(=O)N[C@H]2[C@@H](O)[C@H](n3cnc4c(N(C)C)ncnc43)O[C@@H]2CO)cc1 [Puromycin 2HCl] | 0.31%
COc1cc(-c2oc3cc(O)cc(O)c3c(=O)c2O[C@@H]2O[C@H](CO[C@@H]3O[C@@H](C)[C@H](O)[C@@H](O)[C@H]3O)[C@@H](O)[C@H](O)[C@H]2O)ccc1O [Narcissoside] | 105%
C[C@]12CC[C@@H]3c4ccc(OC(=O)c5ccccc5)cc4CC[C@H]3[C@@H]1CC[C@@H]2O [Estradiol Benzoate] | 76.1%
CCCC(=O)NCCc1csc(-c2ccc(Cl)cc2)n1 [Azoramide] | 99.5%
C=C[C@]1(C)C[C@@H](OC(=O)CS[C@@H]2C[C@H]3CC[C@@H](C2)N3C)[C@]2(C)[C@H](C)CC[C@]3(CCC(=O)[C@H]32)[C@@H](C)[C@@H]1O [Retapamulin] | 84.5%
Cc1cnc(C(=O)O)c[n+]1[O-] [Acipimox] | 101%
CC(=O)Nc1cccc(-n2c(=O)n(C3CC3)c(=O)c3c(Nc4ccc(I)cc4F)n(C)c(=O)c(C)c32)c1 | 27.1%
CCN(CC)CC(=O)Nc1c(C)cccc1C [Lidocaine (Alphacaine)] | 105%
